TDP1 inh = qHTS Assay for Inhibitors of Tyrosyl-DNA Phosphodiesterase (TDP1). Tyrosyl-DNA phosphodiesterase 1 (Homo sapiens), Q9NUW8. recombinant TDP1, AlphaScreen DNA substrate cleavage. Potency, µM (titrated, usually from 130 µM), usual class: inhibitors. actives 0.28% (n = 350,000). AID 485290, 2010; further: nearly all actives have a fitted effect of over 40% in size
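Here, a 5' biotin and 3' phosphotyrosine-FITC DNA oligonucleotide reports Tdp1 activity: intact substrate bridges AlphaScreen beads, while cleavage leaves a 3' phosphate and drops signal. All incubations at room temperature.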
BLM helicase inh = qHTS Assay for Inhibitors of Bloom's syndrome helicase (BLM); recombinant BLM DNA unwinding, fluorescence dequenching; Potency, µM (highest dose often 56.1 µM), usual class: inhibitors; actives 0.2% (n = 350,000); further: nearly all actives have a fitted effect of over 35% in size
RECQ1 helicase = qHTS Assay for Inhibitors of RecQ-Like Dna Helicase 1 (RECQ1); RECQ1 DNA unwinding, red fluorescence kinetic read; Potency, µM (titrated, usually from 57.3 µM), usual class: inhibitors; actives 0.54% (n = 240,000); AID 2549, 2010; further: nearly all actives have a fitted effect of over 30% in size
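RECQ1T1 50 nM; forked duplex (20 bp + 30-nt ss tails) 200 nM, ATP 2 mM final; pH 8.0, 2 mM MgCl2, 2.5 ug/ml poly(dI-dC); 15 min compound preincubation; discontinuous kinetic read over 2 h at RT.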
APE1 inh-1 = qHTS Assay for Inhibitors of the Human Apurinic/apyrimidinic Endonuclease 1 (APE1); DNA repair nuclease/redox regulator APEX1 (Homo sapiens), P27695; recombinant APE1, TAMRA/BHQ-2 abasic DNA cleavage fluorescence; Potency, µM (top dose mostly 65.8 µM), actives largely listed as inhibitors; actives 0.35% (n = 350,000); AID 2517, 2012; further: nearly all actives have a fitted effect of over 55% in size
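Incision of a quenched TAMRA/BHQ-2 THF abasic-site duplex (50 nM) by 0.75 nM APE1, after 15 min compound preincubation, measured as fluorescence increase over three 60 s reads. Values normalized to buffer, DMSO and NSC13755 control wells.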
Tb PGK inh = qHTS Assay to Find Inhibitors of Phosphoglycerate Kinase. actives 0.043% (n = 380,000). Phosphoglycerate kinase, glycosomal (Trypanosoma brucei brucei), P07378. Potency, µM (top dose mostly 57.5 µM), hits mostly inhibitors. PGK/GAPDH coupled, Kinase-Glo luminescence, 60 min; further: nearly all actives have a fitted effect of over 60% in size
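Recombinant glycosomal PGK reaction used 1,3-bisphosphoglycerate generated in-well by GAPDH (100nM final) in 100mM TEA pH 7.6, 5mM MgCl2, 0.01% Tween-20. After 60 minutes at room temperature, ATP was read by Kinase-Glo Plus luminescence end-point.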
GLS inh = qHTS for Inhibitors of Glutaminase (GLS). Glutaminase kidney isoform, mitochondrial (Homo sapiens), O94925. GLS enzymatic activity, qHTS titration. Potency, µM (titrated, usually from 45.5 µM), most hits filed as inhibitors. actives 0.21% (n = 410,000)
Target sequence (O94925 whole entry, looked up, canonical isoform): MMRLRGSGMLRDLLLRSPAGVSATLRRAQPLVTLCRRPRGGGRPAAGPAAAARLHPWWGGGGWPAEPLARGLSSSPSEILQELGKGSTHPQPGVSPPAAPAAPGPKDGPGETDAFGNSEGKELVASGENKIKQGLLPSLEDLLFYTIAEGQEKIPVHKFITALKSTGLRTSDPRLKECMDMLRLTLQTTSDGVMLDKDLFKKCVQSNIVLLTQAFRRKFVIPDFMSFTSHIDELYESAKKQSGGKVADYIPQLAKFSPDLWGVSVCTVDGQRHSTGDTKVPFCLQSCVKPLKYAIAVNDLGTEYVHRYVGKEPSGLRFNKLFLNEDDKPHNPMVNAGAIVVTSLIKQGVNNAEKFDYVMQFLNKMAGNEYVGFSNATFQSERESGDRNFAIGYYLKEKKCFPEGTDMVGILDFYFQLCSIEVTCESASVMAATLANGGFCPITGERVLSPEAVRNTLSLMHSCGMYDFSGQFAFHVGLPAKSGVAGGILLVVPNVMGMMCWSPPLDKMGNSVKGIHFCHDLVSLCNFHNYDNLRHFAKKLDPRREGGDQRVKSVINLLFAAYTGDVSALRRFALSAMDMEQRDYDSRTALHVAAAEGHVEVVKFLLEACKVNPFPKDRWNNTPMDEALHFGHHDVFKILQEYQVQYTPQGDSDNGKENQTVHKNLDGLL
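Glutamate formation by hKGA was monitored fluorometrically using coupled glutamate oxidase, HRP and Amplex Red. Substrate was added as 1 mM L-glutamine solution; incubation was 30 min at RT after an initial read.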
DNA dye displace = Counterscreen for APE1 Inhibitors: Fluorescent Dye Displacement Assay. DNA fluorescent dye displacement counterscreen, fluorescence. AID 2564, 2010. actives 7% (n = 480). shares compounds with APE1 inh-1. Potency, µM (titrated, usually from 28.5 µM), actives largely listed as inhibitors;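 further: loss of thiazole orange fluorescence as the dye is displaced from duplex DNA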
EndoIV counter = Counterscreen for APE1 Inhibitors: qHTS Assay for Inhibitors of Endonuclease IV; shares compounds with APE1 inh-1; actives 4% (n = 560); AID 2565, 2010; E. coli Endo IV, fluorogenic AP-site DNA cleavage; Potency, µM (highest dose often 27.1 µM), actives largely listed as inhibitors
APE1 inh-2 = Confirmation qHTS Assay for Inhibitors of the Human Apurinic/apyrimidinic Endonuclease 1 (APE1); shares compounds with APE1 inh-1; purified APE1, fluorogenic abasic-site DNA cleavage; Potency, µM (highest dose often 57.1 µM), usual class: inhibitors; actives 44% (n = 750); further: nearly all actives have a fitted effect of over 30% in size
APE1 FP = qHTS FP-Based Assay for Inhibitors of the Human Apurinic/apyrimidinic Endonuclease 1 (APE1); shares compounds with APE1 inh-1; APE1 binding to TAMRA-labelled double-stranded DNA, fluorescence polarization displacement; Potency, µM (titrated, usually from 28.5 µM), actives largely listed as inhibitors; actives 7% (n = 480)
Hits are given with their value; 0 = inactive; ? = inconclusive; - = no result shown; [ ] = another dose, or the depositor's remark. Sampled rows, rich in hits. Any-hit rate of the full collection: about 0.85%. The call rests on the fitted dose curve; in most records, active means well fitted curve in the direction sought with a large enough effect; inconclusive means small, poorly fitted or top-dose-only effect, or another doubt; inactive means no such curve, though single readings can be large; an effect the other way counts as inactive or inconclusive.

SMILES	TDP1 inh	BLM helicase inh	RECQ1 helicase	APE1 inh-1	Tb PGK inh	GLS inh	DNA dye displace	EndoIV counter	APE1 inh-2	APE1 FP
COc1ccc(-c2coc3cc(O)ccc3c2=O)cc1O	0	0	0	?	0	0	0	0	0	0
O=C(COC(=O)c1cccnc1Cl)NCc1ccco1	40µM	0	0	?	0	0	-	-	?	-
CC(=O)N[C@H](Cc1c[nH]c2ccccc12)C(=O)O	-	-	-	-	0	0	-	-	-	-
O=[N+]([O-])c1cccc2c[nH]nc12	-	0	28.2µM	6.31µM	-	-	-	0	12.6µM	-
O=C(O)CNC(=O)CC1S/C(=N/N=C2/NC(=O)CS2)NC1=O (configuration not stated)	40µM	0	0	?	0	0	-	-	-	-
Fc1ccc(C2CC(c3cccs3)=NN2c2ccccc2)cc1 (configuration not stated)	-	0	0	0	0	0	-	-	0	-
Cc1ccc(-c2cc(-c3ccco3)c(C#N)c(=O)[nH]2)cc1	-	25µM	?	35µM	0	0	0	0	?	?
N[C@H](C(=O)O)[C@H]1C[C@@H]1C(=O)O	0	-	0	0	-	-	-	0	2.51µM	-
C/C=C/C=C/C(=O)N1CC2(CC(c3cccc(NC(=O)/C=C/C)c3)=NO2)C[C@@H]1C(N)=O (some centres not stated)	0	0	0	0	0	0	-	-	-	-
Oc1c(Br)cc(Br)cc1/C=N/n1c(-c2ccccc2)n[nH]c1=S	-	0	-	0	0	0	-	-	-	-
C=CCSC1=N/C(=C\c2sccc2C)C(=O)S1	0	0	0	0	0	0	-	-	-	-
COC(=O)c1sc2nc(-c3ccco3)ccc2c1N	0	0	0	?	0	0	-	-	-	-
Cc1ccc2oc(=O)n(CC(=O)OC(C)C)c2c1	0	0	0	?	0	0	0	0	0	?
COc1ccc(C2Nc3ccccc3C(=O)N2Cc2ccccc2)cc1COc1ccc(F)cc1 (configuration not stated)	0	-	-	-	-	-	-	-	-	-
O=C(O)COc1cccc2c1CCC=C2CCO/N=C(\c1ccccc1)c1cccnc1	0	0	0	0	-	-	-	-	-	-
O=C(CSc1ccc2ccccc2c1)NCCc1ccc(O)c(O)c1	0	0	0	0	0	1.41µM	-	-	-	-
C=CCC(C)(O)c1cccc(Br)c1 (configuration not stated)	0	0	0	0	-	-	-	-	-	-
Cc1ccc([N+](=O)[O-])cc1-c1ccc(/C=C(\C#N)c2[nH]nc(N)c2C#N)o1	0	?	31.6µM	?	0	0	7.08µM	0	7.08µM	0
N#Cc1c(-c2cccc(Br)c2)no[n+]1[O-]	-	-	-	0	-	-	-	-	-	-
O=C(Nc1ccc([N+](=O)[O-])cc1)Nc1ccc2[nH]c(=O)[nH]c2c1	0	0	0	?	0	0	0	0	?	0
CN=c1scc(-c2ccccc2F)n1/N=C/c1ccc[nH]1	0	0	0	35µM	0	0	0	0	?	0
O=C(NNC(=O)c1ccccc1Br)c1ccc2nc[nH]c2c1	11µM	0	-	?	0	0	-	-	-	-
CC1(C)CC(=O)C=C(NCc2ccccc2)C1	0	0	0	?	0	0	0	0	?	0
CCn1c(SCc2nc3sc(C(=O)O)c(C)c3c(=O)[nH]2)nc2ccccc21	8.91µM	0	?	20µM	20µM	?	-	-	?	-
O=C(O)c1ccc(-n2cccc2/C=C2/NC(=O)N(c3ccccc3)C2=O)cc1	-	0	25µM	2.5µM	?	10µM	0	0	4µM	13µM
SMILES	TDP1 inh	BLM helicase inh	RECQ1 helicase	APE1 inh-1	Tb PGK inh	GLS inh	DNA dye displace	EndoIV counter	APE1 inh-2	APE1 FP
Cc1nc(N)sc1-c1csc(Nc2ncccn2)n1	89.1µM	0	0	?	0	0	-	-	?	-
O=C(O)C1NCCN(C(=O)c2ccc3c(ccc4ccccc43)c2)C1C(=O)O (configuration not stated)	0	0	0	0	-	-	-	-	-	-
CNC(=O)[C@H]1O[C@@H](n2cnc3c(N)ncnc32)[C@H](O)[C@H]1O	0	-	0	0	-	-	-	-	-	-
O=c1ccc2c(OCCCCc3ccccc3)c3ccoc3cc2o1	0	-	0	0	-	-	-	0	0	-
CC(C)N(C(=O)CSc1nnc(Cn2nnc3ccccc32)n1C)C(C)C	0	0	0	0	0	0	-	-	-	-
FC(F)(F)c1cccc(NC(=S)NNC(=S)Nc2cccc(C(F)(F)F)c2)c1	0	0	0	0	-	-	-	-	-	-
Nc1c(S(=O)(=O)O)cc(Nc2ccc(Nc3nc(Cl)nc(Nc4ccc(S(=O)(=O)O)cc4)n3)c(S(=O)(=O)O)c2)c2c1C(=O)c1ccccc1C2=O	0	-	0.891µM	0.631µM	-	-	-	10µM	0.708µM	-
CCCCc1cc2c(cn1)=C(OC(=O)c1cccs1)C(C)(OC(=O)CC)C(=O)C=2 (configuration not stated)	0[21 µM]	0[12.4 µM]	0[11.5 µM]	0[12.4 µM]	-	-	-	-	-	-
CC(C)Nc1cccc(S(=O)(=O)N2CCCN(S(=O)(=O)c3ccc4c(c3)OCCO4)CC2)c1	0	-	-	-	-	-	-	-	-	-
O=C1CCCc2oc3ccc(NS(=O)(=O)c4cccc5cccnc45)cc3c21	50µM	0	0	?	0	?	-	-	?	-

Assay outcomes: PubChem BioAssay, National Center for Advancing Translational Sciences (NCATS)
